# From PubChem BioAssay
# An excerpt weighted towards active compounds, which were near 2.3% of everything screened.
# CHRM1 agonist = human M1 muscarinic receptor agonism; activation, % at 3 µM; actives 0.33% (n = 360,000); CHO-K1 hM1, Fluo-8 calcium fluorescence, agonist mode; 0% DMSO, 100% acetylcholine EC100;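 active = activation above the run's mean compound activation plus 3 SD, cut at about 16% in these data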;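 note: peak over basal fluorescence ratio within a 140 s kinetic read after compound addition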
# Target sequence (P11229 whole entry, looked up): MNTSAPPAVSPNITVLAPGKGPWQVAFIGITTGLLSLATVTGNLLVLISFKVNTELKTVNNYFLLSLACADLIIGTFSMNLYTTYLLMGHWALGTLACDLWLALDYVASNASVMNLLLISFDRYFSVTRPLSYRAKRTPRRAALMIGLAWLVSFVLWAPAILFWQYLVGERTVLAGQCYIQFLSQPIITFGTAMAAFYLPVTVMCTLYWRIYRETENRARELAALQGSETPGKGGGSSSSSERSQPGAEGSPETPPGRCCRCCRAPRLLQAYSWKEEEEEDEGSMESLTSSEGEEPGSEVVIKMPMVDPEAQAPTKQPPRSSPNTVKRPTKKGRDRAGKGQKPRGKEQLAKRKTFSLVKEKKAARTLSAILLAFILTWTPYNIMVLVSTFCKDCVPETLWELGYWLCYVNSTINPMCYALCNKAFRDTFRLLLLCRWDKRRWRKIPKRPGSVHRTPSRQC
# CHO-K1 Ca ag = nonselective activator or artifact in parental CHO-K1 cells. activation, % at 3 µM. actives 0.48% (n = 360,000). Fluo-8 calcium fluorescence; scaled to maximal ATP response, vehicle zero; in the data active = activation above about 15%;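 note: untransfected CHO-K1 host cells lacking M1 receptor as counterscreen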
# CHRM1 antagonist = antagonists of human M1 muscarinic receptor; P11229; CHO-K1 hM1, Fluo-8 calcium fluorescence, ACh EC80 antagonist; inhibition, % at 3 µM; actives 1.3% (n = 360,000);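 active = percent inhibition above its own plate's cutoff, namely the mean of that plate's compound wells plus 3 SD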;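 note: peak over basal fluorescence ratio during 140 s after agonist addition; 0% = ACh EC80 plus DMSO and 100% = DMSO alone without agonist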
# M1 PAM = positive allosteric modulators of human M1 muscarinic receptor | P11229 | CHO-K1 hM1, Fluo-8 calcium fluorescence, ACh EC20; 0% = ACh EC20, 100% = maximal ACh | activation, % at 3 µM | actives 0.088% (n = 360,000); in the data active = activation above about 19%, passing the limit was not always enough
# CHO-K1 Ca antag = M1 antagonist counterscreen hit in parental CHO-K1 cells; ATP-induced calcium, Fluo-8 fluorescence; AID 602250; actives 0.6% (n = 360,000); inhibition, % at 3 µM;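 active = inhibition above a per-plate cutoff, the plate's mean sample inhibition plus 3 SD, cut at about 24% in these data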;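 note: 0% = DMSO plus EC80 ATP and 100% = DMSO alone without ATP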
# CHO-K1 Ca PAM = M1 PAM counterscreen hit in parental CHO-K1 cells; activation, % at 3 µM; actives 0.02% (n = 360,000); ATP EC20, Fluo-8 calcium fluorescence; 0% at ATP EC20, 100% at ATP max; AID 602247;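 active = activation above the run cutoff, the mean activation of all test compounds plus 3 SD, cut at about 40% in these data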;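 note: peak over basal fluorescence ratio in a 140 s read after ATP addition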
# Numbers without * were called inactive; nt = not tested or not shown.
SMILES,CHRM1 agonist,CHO-K1 Ca ag,CHRM1 antagonist,M1 PAM,CHO-K1 Ca antag,CHO-K1 Ca PAM
CSc1nc(=S)c2[nH]c(=S)[nH]c2[nH]1,0,0,-14,17,-6,1
Cc1cc(/C=C2/NC(=O)NC2=O)c(C)n1-c1ccccn1,-3,0,-1,8,11,15
CCCCCOc1ccc(NC(=O)C(=O)NCC2CCCN2CC)cc1 (stereo unspecified),-14,0,8,-14,25*,-18
O=C(NC1CCCCC1)c1cc2ccccc2cc1O,1,-1,-25,24*,-21,-8
COc1ccc(CN2CCC(C(=O)c3cccc(Cl)c3)CC2)cc1,-8,1,-9,4,-8,9
O=C(Nc1ccc(CN2CCOCC2)cc1)c1ccc(-c2cccc(Cl)c2)o1,-1,4,2,1,-5,22
O=C(O)c1cc2c(cc1Cl)N1CCCCCC1=NS2(=O)=O,-8,10,3,3,-5,9
CC1NS(=O)(=O)c2cc([N+](=O)[O-])ccc21 (stereo unspecified),nt,0,nt,nt,-3,-10
CCc1ccc(S(=O)(=O)N/N=C\c2ccc3c(c2)OCO3)cc1,0,0,2,4,0,2
CCOc1ccc(C(=O)CC(=O)C(=O)NCCc2ccc(OC)c(OC)c2)cc1,-1,1,-7,6,-12,20
N#C/C(=C/c1cccc(O)c1)C(=O)NCc1ccc(Cl)cc1,17*,3,28*,2,-10,11
CC(C)N(C(=O)[C@H]1C[C@H](CC(=O)NCCCn2ccnc2)C(=O)N2CCc3c([nH]c4ccc(Cl)cc34)[C@]12C)C(C)C,-11,0,-14,5,-19,17
CCn1cc(C(=O)N2CCN(c3ccccc3F)CC2)c(=O)c2ccc(C)nc21,-5,-1,18,-9,14,-7
CCC(C)N1C(=O)CN(C2CCCCCC2)C(=O)C1c1ccccc1F (stereo unspecified),-7,1,-3,5,-21,9
CCOC(=O)C1(Cc2ccccc2)CCCN(Cc2cccc(C(C)=O)c2)C1 (stereo unspecified),-5,16*,3,4,1,5
COc1ccc(NC(=O)c2ccc(NC(=O)CSc3nc(N)cc(=O)[nH]3)cc2)cc1,-4,0,-12,10,-13,3
CC(C)N(CC#CC(O)(c1ccccc1)c1ccccc1)C(C)C,-9,0,100*,-26,-8,7
CNc1cccc(-c2cc(OC)ccc2OC)n1,-8,4,42*,-22,4,9
O=C(CN(C(=O)c1csnn1)c1ccc(Cl)cc1)NCc1ccc2c(c1)OCO2,-2,1,2,3,1,-4
O=C(NCc1ccco1)/C(=C/C=C\c1ccccc1)NC(=O)c1ccc(Br)o1,-5,18*,4,-1,15,14
CCOc1cccc(C(=O)NC(=S)Nc2ccccc2)c1,-10,0,-3,-4,-7,18
CC1(C(=O)NS(=O)(=O)c2cccc(C#N)c2)CCN1C(=O)C1(c2ccccc2)CC1 (stereo unspecified),0,0,-22,6,-7,5
O=C(NCCCN1CCC(Cc2ccccc2)CC1)c1ccc(CS(=O)c2ccccc2Cl)o1 (stereo unspecified),-7,2,50*,-24,8,-11
CC(C(=O)Nc1ccc(OCc2ccccc2)cc1)N1CCCC1 (stereo unspecified),-8,1,49*,-24,0,-13
COc1cc(/C=C/C(=O)c2ccc3c(c2)OCO3)cc(Cl)c1O,47*,23*,35*,-19,17,-5
SMILES,CHRM1 agonist,CHO-K1 Ca ag,CHRM1 antagonist,M1 PAM,CHO-K1 Ca antag,CHO-K1 Ca PAM
CCCN1C(=O)CC(=O)N=C1SCC(=O)Nc1ccccc1F,6,18*,-1,-2,-13,0
Cc1ccc(N2C(=O)c3cccc4c(N)ccc(c34)C2=O)c2cccnc12,29*,23*,18,-11,14,-9
COc1cccc(CN2CCCC(C(=O)c3ccc4c(c3)OCO4)C2)c1O (stereo unspecified),-7,1,41*,-24,-16,15
CCOc1ccc(NS(=O)(=O)c2ccc(C(=O)N(C)CC(=O)Nc3ccc(OC)cc3)cc2)cc1,-1,0,-8,6,5,-10
Cc1cccc(N(C)S(=O)(=O)c2c[nH]c3ccc([N+](=O)[O-])cc23)c1,-2,8,8,-4,-14,23
O=C(Nc1cccnc1)Nc1ccc(F)c(Cl)c1,9,16*,9,-14,-6,6
C[C@H](CO)N1C[C@H](C)[C@@H](CN(C)S(=O)(=O)c2cccs2)Oc2ccc(NC(=O)NC3CCCCC3)cc2C1=O,-11,0,44*,-33,-8,13
Cc1cc(C)n(-c2nc3c(c(=O)[nH]c(=O)n3C)n2CCc2ccccc2)n1,0,0,-3,3,5,4
CCOC(=O)Nc1ccc2c(c1)N(C(=O)CCN(CC)CC)c1ccccc1S2=O (stereo unspecified),-9,1,59*,-27,-10,13
CC(=O)Nc1ccc(Sc2ncccc2C(=O)Nc2ccc(F)cc2)cn1,69*,37*,52*,-24,12,-15
COCCNC(=O)c1cccc(OC2CCN(Cc3ccc(C(C)C)cc3)CC2)c1,-8,2,11,-11,0,-4
Cc1cc(C)n(-c2ccc(F)cc2CN2CCN(Cc3ccccc3)C(CCO)C2)n1 (stereo unspecified),-7,1,39*,-19,-11,13
CCc1noc(C)c1C(=O)OCC(=O)Nc1cccc(C)c1,-5,0,-4,3,-13,5
CCc1ccc(N(C(=O)c2ccoc2C)C(C(=O)NC2CCCC2)c2ccc(OC)cc2)cc1 (stereo unspecified),-6,-1,16,-8,28*,-14
O=C1CSC2(C(=O)N3CCCc4cccc2c43)N1c1cccc(C(F)(F)F)c1 (stereo unspecified),-8,0,89*,-22,-8,12
COc1ccc(-c2csc(NC(=O)[C@H](C)N3C(=O)C4CC=CCC4C3=O)n2)cc1OC (stereo partly specified),-1,7,12,-5,-5,26
CCCCN(C(C)=O)c1c(CC)nc2ccc(C(=O)NCCOc3ccc(OC)cc3)cn12,-5,1,-7,9,10,-6
C#CCOCCOCCOCCNc1nc(N2CCN(C(=O)CCCCCCCCCCNC(=O)[C@@H](CCC(=O)O)n3cc(CCCCCN)nn3)CC2)nc(N2CCN(C(=O)CCCCCCCCCCNC(=O)[C@H](CCCCN)n3cc(C[C@@H](C)CC)nn3)CC2)n1,20*,3,10,-16,-12,5
